Drawing on PubChem BioAssay (EPA / NIEHS), this text covers outcome for 27 molecules.

Records with an inconclusive call do not appear. Active and inactive are the calls of the source. How the source made its calls: active means hit-call score of the fitted dose curve at least 0.9, where 1 is the maximum; inconclusive means response in the unintended direction; inactive means score below 0.9.

Glyceraldehyde-3-phosphate dehydrogenase (Homo sapiens), sequence (P04406 whole entry, looked up): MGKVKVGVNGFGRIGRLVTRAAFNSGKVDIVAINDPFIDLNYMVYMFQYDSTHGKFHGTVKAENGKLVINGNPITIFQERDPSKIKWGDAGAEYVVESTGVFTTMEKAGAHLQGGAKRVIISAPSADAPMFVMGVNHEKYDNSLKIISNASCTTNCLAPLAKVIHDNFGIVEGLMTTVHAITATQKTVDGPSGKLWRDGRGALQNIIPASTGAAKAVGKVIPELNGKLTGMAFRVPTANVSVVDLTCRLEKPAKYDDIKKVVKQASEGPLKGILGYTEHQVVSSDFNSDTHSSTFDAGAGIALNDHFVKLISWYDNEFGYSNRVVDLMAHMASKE

Read-out in the assay: Glyceraldehyde-3-phosphate dehydrogenase (Homo sapiens) (UniProt P04406)
Briefly: CLD_GAPDH_24hr: CellzDirect (CLD) Gene Expression Assay for Baseline Control (Glyceraldehyde 3-phosphate dehydrogenase) at 24 hours (AID 2283692). The procedure:
CLD_24hr is a cell-based, multiplexed-readout assay that uses hepatocyte, a human liver primary cell, with measurements taken at 24 hours after chemical dosing in a 96-well plate.CLD_GAPDH_24hr is one of 16 assay component(s) measured or calculated from the CLD_24hr assay. It is designed to make measurements of mRNA induction, a form of inducible reporter, as detected with chemiluminescence signals by Quantitative Nuclease Protection Assay (qNPA) technology.Data from the assay component CLD_GAPDH_24hr was analyzed at the endpoint, CLD_GAPDH_24hr, in the positive analysis fitting direction relative to DMSO as the negative control and baseline of activity. Using a type of inducible reporter, gain-of-signal activity can be used to understand changes in the reporter gene as they relate to the gene GAPDH. Furthermore, this assay endpoint can be referred to as a secondary readout, because this assay has produced multiple assay endpoints where this one serves a background control function. To generalize the intended target to other relatable targets, this assay endpoint is annotated to the background measurement intended target family, where subfamily is baseline control.
Human hepatocyte cultures were treated daily for two consecutive days with fresh dosing solutions containing appropriate concentrations of the 320 ToxCast chemicals (chemical identities were blinded to CellzDirect and other ToxCast collaborators), vehicle control (0.2% DMSO), and positive control inducers as summarized in Table 1. Due to the large number of treatment groups and chemicals examined, the ToxCast chemicals were divided into two groups (spanning two independent cultures of hepatocytes from separate donor preparations (Hu778: ToxCast plates 1 and 2; Hu776: ToxCast plates 3 and 4). Each preparation of human hepatocyte cultures was treated with respective vehicle control, medium only control, set of six positive controls/reference chemicals for the five hepatic receptor pathways, and a subset of eight of the ToxCast chemicals (indoxacarb, pyrithiobac-sodium, norflurazon, cyhalofop-butyl, methomyl, thiram, acetochlor, and propiconazole). These replicate data, coupled with internal replicates designed within the blinded ToxCast chemical library, provided additional data to evaluate interindividual differences between hepatocyte preparations and their potential impact on chemical profiles.Cell morphology and integrity were evaluated using phase-contrast microscopy as an indicator of hepatocyte cell health (Tyson & Green, 1987). Cultures for each treatment group (i.e., media, vehicle [0.2% DMSO], positive control inducers [multiple concentrations], and the ToxCast chemicals [multiple concentrations]) were observed and cell morphology was assessed relative to vehicle control cultures at each harvest time point (0, 6, 24, or 48 h). […] Images were evaluated at the conclusion of the study to assess changes in cell integrity and account for the effects of chemical exposure on uncharacteristic changes in concentration-dependent gene expression profiles. The results from these determinations of apparent cytotoxicity were annotated (yes/no) alongside the corresponding qNPA data for reference.At the conclusion of each treatment period, hepatocyte cultures (96-well) were washed with 1 volume of HBSS, lysed by addition of 25 ul ArrayPlate lysis buffer (HTG, Tucson, AZ), and 70 ul/well of Denaturation Oil, denatured by incubation at 95C for 10 min, and frozen at approximately -70C until analysis by nuclease protection assay (qNPA) (Roberts et al., 2007). For qNPA analysis, cell lysates were thawed at 50C for approximately 30 min, qNPA probes were added, and samples were incubated at 95C for 10 min to begin the detection process by denaturing the target RNA, dissociating the duplexes and secondary structure hybridization. At the conclusion of the hybridization period, S1 nuclease reagent was added to each sample to digest all nonprotected nucleotides at 50C for 60-90 min. […]
`COC(=O)c1cccc(C)c1S(=O)(=O)NC(=O)Nc1nc(OCC(F)(F)F)nc(N(C)C)n1`: the outcome was inactive.

For `S=C(S)NCCNC(=S)S.[Mn+2].[S-]C([S-])=NCCN=C([S-])[S-].[Zn+2]`, the call was inactive. Next, `CCNc1nc(N)nc(Cl)n1`: “inactive”; `N#CSCSc1nc2ccccc2s1`: “inactive”; `C#CCOC(=O)[C@@H](C)Oc1ccc(Oc2ncc(Cl)cc2F)cc1`: “inactive”. With `CCCCOC(=O)[C@@H](C)Oc1ccc(Oc2ccc(C(F)(F)F)cn2)cc1`, the outcome was inactive. Next, `CCOC(=O)COc1cc(-n2ncc(C(F)(F)F)c(C)c2=O)c(F)cc1Cl`: “inactive”. Next, `COC(=O)c1ccccc1C(=O)O`: “inactive”; `OB(O)O`: “inactive”; `COC(=O)c1c(Cl)nn(C)c1S(=O)(=O)NC(=O)Nc1nc(OC)cc(OC)n1`: “inactive”. In the case of `CC1(C)C(C=C(Cl)Cl)C1C(=O)OCc1cccc(Oc2ccccc2)c1` (configuration not stated), the call was inactive.

Turning to `CCCOC(=O)c1ccc(C(=O)OCCC)nc1`, the outcome was inactive. Take `Oc1ccc(C(c2ccc(O)cc2)C(Cl)(Cl)Cl)cc1`: the molecule was classed as inactive. For `CCSC(=O)N(CC(C)C)CC(C)C` the value was “inactive”; for `CCCCCCC(C)OC(=O)COc1nc(F)c(Cl)c(N)c1Cl` (configuration not stated), “inactive”; for `CCCOC(=O)NCCCN(C)C`, “inactive”. As for `CCC(O)=C1C(=O)CC(C(=O)O)CC1=O` (configuration not stated), the result was inactive. In the case of `CCOC(=O)[C@H](C)Oc1ccc(Oc2nc3ccc(Cl)cc3o2)cc1`, the molecule was classed as inactive. For `CCCCCOC(=O)COc1cc(N2C(=O)C3=C(CCCC3)C2=O)c(F)cc1Cl` the value was “inactive”; for `COCCO`, “inactive”; for `CC(C)(C)[C@@H](O)[C@@H](Cc1ccc(Cl)cc1)n1cncn1`, “inactive”. For the molecule `S=C([S-])NCCNC(=S)[S-].[Mn+2]`, the outcome was inactive. Regarding `CCC(C)OC(=O)N1CCCCC1CCO` (configuration not stated), the molecule was called inactive. `CCCN(CCC)C(=O)SCC`: the result was inactive. Next, `CCCCC(CC)COC(=O)c1ccccc1C(=O)O` (configuration not stated): “inactive”; `COC(=O)c1ccccc1S(=O)(=O)NC(=O)Nc1nc(OC(F)F)cc(OC(F)F)n1`: “inactive”; `CSC(=O)c1cccc2nnsc12`: “inactive”.
